Experimental data from US20210230599, “STEM-LOOP COMPOSITIONS AND METHODS FOR INHIBITING INTERLEUKIN-8” (VITRISA THERAPEUTICS, INC., published 2021).

Molecular target: Interleukin-8 (IL8, CXCL8), C-terminal His-tagged (Homo sapiens, UniProt P10145 SEQ:1-72)
Assay: competition; competition TR-FRET; G18A
Settings: tags: C-terminal 6xHis (Sino Biological); ssRNA; 2'-F G, 2'-OMe A/C/U, 5' C6NH2, 3' idT
Protocol: To better understand the sequence requirements and to confirm the stem structures of members of the Aptamer 3 family as determined from sequence covariation analysis from both the primary and secondary (degenerate) selections, a series of variants which included mutations and deletions to the predicted stems were synthesized and screened (Table 24). Activity of each of these variants were tested using a time resolved competition TR-FRET assay in which the labeled parent Aptamer 3 was competed with increasing concentrations of unlabeled variants for binding to IL8 (FIG. 14). Briefly, 2-fold dilutions of thermally equilibrated aptamers were made in TR-FRET Buffer (50 mM MOPS, pH 7.4, 125 mM NaCl, 5 mM KCl, 50 μM CHAPS, 0.1 mg/mL BSA, 1 mM CaCl₂, and 1 mM MgCl₂). 5 μL of aptamer or control solution was added to 5 μl mix of 10 nM C-terminal His-tagged-IL8, 60 nM ALEXA FLUOR® 647-labeled Aptamer, and 5 nM anti-His-Eu (Perkin Elmer) in a black wall low volume 384 well plate (Greiner). For control, 5 μl of 1000-fold excess of unlabeled parent aptamer or 5 μl TR-FRET buffer alone was added to the mix of ALEXA FLUOR® 647-labeled aptamer, His-IL8, and anti-His-Eu. The plate was covered with a plate seal and subsequently incubated in the dark for 1 hour at room temperature. The plate was read on a Biotek CYTATION™ 5 plate reader. […]

Sequence | binding signal [fold worse than Aptamer 3]
UGAUGACGGUAGAUUACAGGUAGAGUGACCGCAUCU | ~5
